Laboratory results published in PubChem BioAssay AID1159580 (chemical genetic matrix, 2015).
“And” between values parts separate entries of the source, which are not always exact repeats. Identical values can stand only once. About 2,000 (36%) of roughly 5,500 compounds were called active. Inconclusive results (about 18%) are left out. Cut-off read from the data, not from the text of the source: active = normalized growth mostly below about 0.91 (no sharp cut-off); inconclusive = no clear call, values can overlap the other calls; inactive = mostly above about 0.92. This is one part of the list.

Experiment: chemical genetic growth profiling, strain panel (AID 1159580);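 note: tested at 20 µM; growth read once vehicle control cultures reached saturation at 30 °C; 1 = growth at the plate median or of vehicle wells; lower values mean less growth of the strain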
Conditions: S. cerevisiae deletion strains, growth OD

Measured: normalized growth

CC(C)Cn1c(=O)n(C)c(=O)c2[nH]cnc21
inactive: locus YAL013W, strain DEP1, hits give low values 0.999 | locus YAL021C, strain ccr4, hits give low values 1.03 and 0.994 | locus YAL026C, strain drs2, hits give low values 1 and 1.03 | locus YAL030W, strain snc1, hits give low values 0.99 and 1 | locus YAL040C, strain CLN3, hits give low values 0.982 | locus YBL061C, strain skt5, hits give low values 0.992 and 1.02 | locus YBR009C, strain hhf1, hits give low values 1.01 and 0.995 | locus YBR021W, strain FUR4, hits give low values 0.966 | locus YBR023C, strain chs3, hits give low values 1 and 1.01 | locus YBR171W, strain sec66, hits give low values 0.998 and 1.03 | locus YBR229C, strain ROT2, hits give low values 0.982 | locus YBR231C, strain swc5, hits give low values 0.989 and 1.01 | locus YBR279W, strain paf1, hits give low values 0.996 and 1 | locus YCL011C, strain gbp2, hits give low values 1.01 and 1 | locus YCL016C, strain dcc1, hits give low values 0.984 and 0.981 | locus YCL029C, strain bik1, hits give low values 0.984 | locus YCL061C, strain MRC1 (second series), hits give low values 0.984 | locus YCL061C, strain MRC1, hits give low values 1 | locus YCL069W, strain vba3, hits give low values 1 | locus YCR088W, strain abp1, hits give low values 1 and 1.01 | locus YDL005C, strain med2, hits give low values 1 and 1.01 | locus YDL035C, strain GPR1, hits give low values 1.01 | locus YDL040C, strain nat1, hits give low values 0.988 and 1.01 | locus YDL074C, strain BRE1, hits give low values 1.03 | locus YDL101C, strain DUN1, hits give low values 0.984 | locus YDL134C, strain PPH21, hits give low values 0.991 | locus YDL185W, strain tfp1, hits give low values 0.988 | locus YDL192W, strain arf1, hits give low values 0.996 | locus YDR001C, strain nth1, hits give low values 1 and 1.01 | locus YDR069C, strain doa4, hits give low values 0.987 and 1.02 | locus YDR101C, strain arx1, hits give low values 0.989 | locus YDR137W, strain rgp1, hits give low values 0.976 and 0.984 | locus YDR150W, strain NUM1, hits give low values 0.998 and 0.994 | locus YDR159W, strain sac3, hits give low values 0.965 and 1.04 | locus YDR162C, strain NBP2, hits give low values 1.03 | locus YDR195W, strain ref2 0.969 and 0.994 | locus YDR297W, strain sur2, hits give low values 0.987 and 1 | locus YDR318W, strain mcm21, hits give low values 0.974 | locus YDR334W, strain swr1, hits give low values 1.04 and 1.03 | locus YDR335W, strain msn5, hits give low values 1.01 | locus YDR363W, strain ESC2, hits give low values 0.991 | locus YDR388W, hits give low values 0.985 | locus YDR392W, strain spt3, hits give low values 1 and 0.935 | locus YDR502C, strain sam2, hits give low values 0.997 | locus YEL003W, strain gim4, hits give low values 1.02 | locus YEL037C, strain rad23, hits give low values 1.02 and 1.01 | locus YEL061C, strain CIN8 (second series), hits give low values 1.03 and 1 | locus YEL061C, strain CIN8, hits give low values 0.995 | locus YER002W, strain NOP16, hits give low values 0.994 | locus YER015W, strain faa2, hits give low values 1.01 and 1 | locus YER016W, strain bim1, hits give low values 0.987 and 1.01 | locus YER110C, hits give low values 0.977 | locus YER111C, strain swi4, hits give low values 0.977 and 1.02 | locus YER155C, strain BEM2 (second series), hits give low values 1.01 | locus YER155C, strain BEM2, hits give low values 0.984 | locus YER167W, strain BCK2, hits give low values 0.964 | locus YFR010W, strain ubp6, hits give low values 1.01 and 1.03 | locus YGL078C, strain dbp3, hits give low values 0.992 | locus YGL086W, strain mad1, hits give low values 0.951 | locus YGL167C, strain pmr1, hits give low values 0.995 and 1.01 | locus YGL173C, strain kem1, hits give low values 1 and 1.02 | locus YGL227W, strain vid30, hits give low values 0.973 and 1.01 | locus YGL240W, strain doc1, hits give low values 1.02 and 1.03 | locus YGL248W, strain PDE1, hits give low values 0.984 | locus YGL253W, strain hxk2, hits give low values 1.01 and 1.04 | locus YGR078C, strain PAC10, hits give low values 1.03 | locus YGR135W, strain pre9, hits give low values 0.998 | locus YGR229C, strain SMI1, hits give low values 1 | locus YGR252W, strain gcn5, hits give low values 0.955 | locus YHR013C, strain ard1, hits give low values 0.972 and 0.993 | locus YHR027C, strain rpn1, hits give low values 0.994 and 1.01 | locus YHR030C, strain SLT2, hits give low values 0.99 and 0.987 and 0.97 | locus YHR079C, strain IRE1 (second series), hits give low values 0.996 | locus YHR079C, strain IRE1, hits give low values 0.99 and 0.969 | locus YHR094C, strain hxt1, hits give low values 0.985 | locus YHR129C, strain ARP1, hits give low values 0.99 | locus YHR142W, strain chs7, hits give low values 0.983 and 1 | locus YHR200W, strain rpn10, hits give low values 0.982 | locus YIL066C, strain RNR3, hits give low values 0.965 | locus YIL073C, strain SPO22, hits give low values 0.944 | locus YIL125W, strain kgd1, hits give low values 0.996 | locus YIR030C, strain dcg1, hits give low values 0.987 | locus YJL092W, strain hpr5, hits give low values 1.01 and 1 | locus YJL095W, strain BCK1 (second series), hits give low values 0.991 and 1.01 | locus YJL095W, strain BCK1, hits give low values 0.992 and 1.01 and 0.971 | locus YJL115W, strain asf1, hits give low values 1.01 | locus YJL129C, strain trk1, hits give low values 0.974 and 1 | locus YJL134W, strain LCB3, hits give low values 0.984 | locus YJL154C, strain vps35, hits give low values 1.01 | locus YJL164C, strain tpk1, hits give low values 1 and 0.973 | locus YJL166W, strain qcr8, hits give low values 1.02 and 1.01 | locus YJL168C, strain set2, hits give low values 0.995 | locus YJL187C, strain SWE1 (second series), hits give low values 0.998 | locus YJL187C, strain SWE1, hits give low values 1 and 0.99 | locus YJR043C, strain POL32, hits give low values 0.983 | locus YJR066W, strain TOR1, hits give low values 0.923 and 0.916
